Assay outcomes as filed in PubChem BioAssay.
Many of the other results were omitted from the sample, so hits are more common in it than they were.
ERK EGF block: qHTS Assay for Inhibitors of the ERK Signaling Pathway using a Homogeneous Screening Assay; Stimulation with EGF | HEK293-V1b, EGF-stimulated phospho-ERK AlphaScreen | Potency, µM (titrated, usually from 11.5 µM), for the others: at the highest dose activity change, negative = inhibition, usual class: inhibitors | 0.41% of 130,000 active | AID 1454, 2008;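 further: potency means the concentration at half of the fitted maximal effect; plate controls were stimulated vehicle wells for no effect and unstimulated vehicle basal for full effect; nearly all actives have a fitted effect of over 55% in size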
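Compounds are titrated over HEK293-V1b cells kept overnight in 1% FBS. After 30 min at 37C, EGF (25 nM final) triggers ERK phosphorylation for 5 min, measured by AlphaScreen in lysates.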
pERK EGF inh: Confirmation Concentration-Response Assay for Inhibitors of the ERK Signaling Pathway using a Homogeneous Screening Assay; Stimulation with EGF; shares compounds with ERK EGF block; HEK293 EGF-stimulated ERK phosphorylation, AlphaScreen; Potency, µM (doses to about 57.5 µM), without a hit: at the highest dose activity change, negative = inhibition, most hits filed as inhibitors; 60% of 60 active
cRaf kinase inh: Assay for Inhibitors of the ERK Signaling Pathway using a Homogeneous Screening Assay: c-Raf Inhibition | activity change, negative = inhibition, % at 76.9 µM | shares compounds with ERK EGF block | 70 tested, under 10 active | c-Raf kinase inhibition, homogeneous biochemical assay
MEK1 kinase inh: Assay for Inhibitors of the ERK Signaling Pathway using a Homogeneous Screening Assay: MEK Inhibition; shares compounds with ERK EGF block; homogeneous MEK kinase activity assay, ERK pathway; Potency, µM (top dose mostly 76.9 µM), inactives show top-dose activity change, negative = inhibition, actives largely listed as inhibitors; 70 tested, under 10 active
Target sequence (Q02750 whole entry, looked up): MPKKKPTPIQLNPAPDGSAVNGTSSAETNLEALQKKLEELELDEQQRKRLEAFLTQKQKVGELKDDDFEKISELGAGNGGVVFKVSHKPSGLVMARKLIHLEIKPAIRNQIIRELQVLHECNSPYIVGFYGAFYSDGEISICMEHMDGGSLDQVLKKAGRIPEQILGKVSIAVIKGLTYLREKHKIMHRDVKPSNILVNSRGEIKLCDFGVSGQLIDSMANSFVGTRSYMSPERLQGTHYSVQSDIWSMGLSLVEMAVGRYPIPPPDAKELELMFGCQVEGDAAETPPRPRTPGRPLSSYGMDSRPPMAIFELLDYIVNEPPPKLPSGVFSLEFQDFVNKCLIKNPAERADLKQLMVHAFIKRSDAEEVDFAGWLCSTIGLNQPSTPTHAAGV
An asterisk follows results filed as active; ? = inconclusive; · = no result given; [ ] = remark or other dose. The call rests on the fitted dose curve; in most records, active means well fitted curve in the direction sought with a large enough effect; inconclusive means small, poorly fitted or top-dose-only effect, or another doubt; inactive means no such curve, though single readings can be large; an effect the other way counts as inactive or inconclusive.

SMILES | ERK EGF block | others
COc1cc(OC)c(C(=O)NCC2CCCO2)cc1OC (stereo not drawn) | 4%
CC1(C)O[C@@H]2[C@@H](O1)C(c1ccccc1)(c1ccccc1)OP(=O)(O)OC2(c1ccccc1)c1ccccc1 | -10%
CCNc1ncc2nc(C)c(=O)n(Cc3cccc(OC)c3)c2n1 | 2%
O=C(O)C1OC(O)C(O)C(O)C1O (stereo not drawn) | 7%
CN1CCN(c2ccc(NC(=O)COc3ccccc3[N+](=O)[O-])cc2)CC1 | -6%
C[C@H]1C2=C3C(CC[C@H]4C(OCc5ccc(F)cc5C(F)(F)F)OC[C@](C)([C@@H]34)N(C(=O)OC(C)(C)C)C2)C(CO)C1CO (stereo partly drawn) | -9%
CCN(CC)CCCC(C)n1c(-c2ccccc2)nc2c(NCCO)nc(C)nc21 (stereo not drawn) | -2%
C(=N\Nc1nc(-c2ccccc2)cs1)/c1ccncc1 | -3%
C=CCC(C)(O)C#Cc1ccccc1 (stereo not drawn) | 5%
CS(=O)(=O)N1CCC[C@@]2(CCN(c3ccccn3)C2)C1 | 17%
COc1cc2c(cc1OC)-c1c(oc3cc(O)cc(O)c3c1=O)CO2 | 7%
Cc1nc2ccccc2nc(=O)c1NNc1ccccc1 | · | pERK EGF inh=14µM*;cRaf kinase inh=-6;MEK1 kinase inh=-2%
CC(C)(C)OC(=O)NCc1ccc(NC(=O)c2nc[nH]c2C(=O)N[C@@H](Cc2ccccc2)C(=O)OC(C)(C)C)cc1 | -29%[57.5 µM]
NC(=S)N=Nc1c(O)n(Cc2ccccc2)c2ccccc12 | 2%
C=C(C)C(=O)/C=C/c1ccc(Br)cc1 | -20%
CC(C)C[C@H](N)CSSC[C@@H](N)CC(C)C | 16%
Cc1ccc(Nc2ncnc3sc(C)c(C)c23)cc1C | · | pERK EGF inh=11µM*;cRaf kinase inh=?;MEK1 kinase inh=-1%
Fc1ccc(Nc2ncnc3sc4c(c23)CCC4)cc1 | · | pERK EGF inh=10µM*;cRaf kinase inh=?;MEK1 kinase inh=-7%
COc1ccc2c(c1)[nH]c1c(N3CCSCC3)ncnc12 | 28µM*
COC(=O)NC1C=CCCC1C(C)=O (stereo not drawn) | -6%
COC(=O)[C@@H]1C[C@H]1[C@@H](NC(C)=O)c1ccccc1 | 13%
CN1/C(=C/C=C(C#N)C#N)C(C)(C)c2ccccc21 | -3%
C=CCN1C(=O)/C(=C/C=C2/N(CC)c3ccc(S(=O)(=O)N(C)C)cc3N2CC)SC1=S | ? | pERK EGF inh=?;cRaf kinase inh=-2;MEK1 kinase inh=5%
COC(=O)N1C(C2CC2)=Cc2ccccc2C1CC(C)=O (stereo not drawn) | 8%
COc1ccc(C(=O)Nc2nc(-c3cccs3)c(NC(C)=O)s2)cc1 | 1%
SMILES | ERK EGF block | others
CCCCCCNC(=O)Nc1ccc(S(=O)(=O)Nc2ccc(CCNC[C@H](O)COc3ccc(O)cc3)cc2)cc1 | -9%
O=S(=O)(c1ccc(NC(=S)N/N=C/c2ccc(O)c(O)c2)cc1)N1CCOCC1 | -5%[57.5 µM]
CC(C)[C@@H](CC(=O)N[C@@H]1CCCC[C@H]1C(=O)N[C@H](CC(=O)N[C@@H](CCC(=O)O)CC(=O)O)Cc1ccccc1)NC(=O)C[C@H](Cc1ccccc1)NC(=O)[C@@H]1CCCC[C@H]1N | -1%
COc1ccc(CCCO[C@@H](Cn2ccnc2)c2ccc(OC)cc2)cc1 | -15%
COc1ccc2c(c1)C(=O)[C@H](OC(=O)Nc1cc(OC)c(OC)c(OC)c1)[C@@H](c1ccc(OC)c(Br)c1)O2 | 3%
O=C(/C=C\Nc1ccc2c(c1)OCO2)c1ccc2c(c1)OCO2 | -9%
Cc1ccc(S(=O)(=O)NC(=O)O[C@@H]2C(=O)c3cc(Br)ccc3O[C@H]2c2ccc3c(c2)OCO3)cc1 | 5%
Cc1ccc(O)c(N=Nc2ccc(S(=O)(=O)N3CCOCC3)cc2)c1 | 9%
C[C@@]1(C(=O)O)NCCc2cc(O)c(O)cc21 | -11%
Cc1cccc(NC(=O)CSc2nnc(-c3n[nH]c4ccccc34)o2)c1 | 3%
N#Cc1ccc(CS(=O)(=O)c2nnnn2C2CCCCC2)cc1 | -16%
CCN(CC)C(=O)c1cccc2c1C(=O)c1ccccc1-2 | 1%
CC(=O)N1CCC(=NNc2nc3ccccc3s2)CC1 | ? | pERK EGF inh=?;cRaf kinase inh=?;MEK1 kinase inh=-4%
CC(C)=CCC1=C(O)[C@](O)(CC=C(C)C)C(=O)C(C(=O)CC(C)C)=C1O | -1%
O=C1c2ccc(O)c(O)c2C(=O)c2c(O)ccc(O)c21 | 7.9µM* | pERK EGF inh=10µM*;cRaf kinase inh=?;MEK1 kinase inh=?
C(=N\Nc1nc2ccccc2[nH]1)/c1cccc2nccnc12 | -11%[57.5 µM]
C=C[C@@]1(C)CC(=O)[C@@]2(O)[C@@]3(C)[C@@H](O)CCC(C)(C)[C@@H]3[C@H](O)[C@H](OC(C)=O)[C@@]2(C)O1 | -5% | pERK EGF inh=-9%;cRaf kinase inh=-3;MEK1 kinase inh=-7%
C/C=C/C1=Cc2ccccc2C(C(C(=O)OC)C(=O)OC)N1C(=O)OC (stereo not drawn) | -5%
CC(=O)O[C@H](C(=O)O[C@@H]1C[C@@H](CCC[C@H]2O[C@H](C(=O)OC(C)C)CC[C@@H]2C)O[C@@H](CC#N)C1)c1ccccc1 | 6%
COc1cccc([C@@H]2Oc3ccc(OC)cc3C[C@H]2OC(=O)Nc2ccc(OC(F)F)cc2)c1 | 0%
CCCn1c(C)nc2c(N3CCC(N(C)C)C3)nc(C)nc21 (stereo not drawn) | -4%
Cc1cc(O)c(C(C)C)cc1NC(=O)c1ccccc1Cl | -3%
COC(=O)/C(=N/Nc1ccccc1)N1CCCc2ccccc21 | -1%
CSc1ccccc1NC(=O)Nc1ccccc1Cl | 3%[57.5 µM]
O=C(Nc1nc(-c2ccccc2)cs1)c1ccc(N2CCOCC2)c([N+](=O)[O-])c1 | 4µM* | pERK EGF inh=10µM*;cRaf kinase inh=?;MEK1 kinase inh=3%
SMILES | ERK EGF block | others
CCCCCCCCCC(=O)OCC(CO)OC(=O)CCCCCCCCC (stereo not drawn) | -18%
CC/C=C\C/C=C\C/C=C\C/C=C\C/C=C\C/C=C\CCC(N)=O | -14%
O=C1C=CC2(OCCCO2)C(Br)=C1CO | 7%
COc1ccc(C(=O)NCCN2CCOCC2)cc1OC | -9%
CCCn1c(-c2ccc(F)cc2)nc2c(NC(C)CCCN(CC)CC)nc(C)nc21 (stereo not drawn) | 6%
N=c1c2c(ncn1CCCO)Oc1cc(O)ccc1C2c1ccccc1 (stereo not drawn) | 2%[57.5 µM]
O=c1c(-c2ccc(F)cc2)nc2cnc(N3CCOCC3)nc2n1C[C@H]1CCCO1 | 16%
Cc1ccc(-c2nc(NCc3ccco3)c3ccccc3n2)cc1 | -5%
COc1ccc(-c2cn[nH]c2-c2ccc(OCc3ccccc3)cc2O)cc1OC | 22µM*
